NLRP3 yeast inh = inhibitors of NALP3 inflammasome in yeast; Yeast reconstituted NLRP3/ASC/caspase-1, beta-gal luminescence, 24 h; inhibition, % at 10 µM; actives 0.39% (n = 330,000);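 active = inhibition of 50% or more; inactive = inhibition below 50%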;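 note: plate controls were induced DMSO wells for no effect and uninduced yeast grown without galactose for full effect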
tim23-1 inh = tim23-1 yeast growth inhibition; S. cerevisiae tim23-1 growth, BacTiter-Glo luminescence, 24 h; inhibition, % at 20 µM; actives 1.3% (n = 330,000); AID 463212;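 active = growth inhibition of the mutant yeast at or above 50%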;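 note: temperature-sensitive mutant grown at 25 °C; plate controls were DMSO-treated mutant yeast for no effect and medium wells lacking yeast for full effect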
SKKanGAS inh = inhibitors of SKKanGAS S. pyogenes growth in kanamycin (SK-promoter or general growth effect). BacTiter-Glo, 6 h. inhibition, % at 7.5 µM. actives 1.3% (n = 300,000). AID 1662;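 active = mean replicate score, as percent of positive control median, at least 50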;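 note: strain carries kanamycin resistance gene driven by streptokinase promoter and grows in 40 µg/ml kanamycin; loss of luminescence reflects streptokinase promoter inhibition or plain growth inhibition; 0% = median of DMSO wells and 100% = positive control at its reference dose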
tim10-1 inh = inhibits growth of tim10-1 mutant yeast | actives 2.2% (n = 330,000) | S. cerevisiae tim10-1 ts strain growth, BacTiter-Glo, 24 h | inhibition, % at 20 µM;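 active = inhibition of at least 40%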;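 note: mutant grown at 25 °C; 0% = DMSO wells with yeast and 100% = wells holding no yeast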
TIM10 inh = inhibits growth of TIM10 yeast strain; S. cerevisiae TIM10 strain growth, BacTiter-Glo luminescence, 24 h; inhibition, % at 10 µM; actives 1.4% (n = 330,000);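 active = inhibition of 40% or more at the single tested concentration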;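 note: wild-type TIM10 isogenic control strain grown at permissive 25 °C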
tim10-1 conf = confirmation of tim10-1 mutant yeast growth inhibitors; S. cerevisiae tim10-1 ts strain growth, BacTiter-Glo, 24 h; inhibition, % at 20 µM; actives 56% (n = 7,400); shares compounds with tim10-1 inh;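 active = inhibition of yeast growth at or above a set limit in either of two repeat tests at 20 µM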;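 note: tim10-1 mutant grown at permissive 25 °C to find synthetic lethal compounds; 0% = DMSO yeast wells and 100% = medium wells without yeast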
TIM10 conf = TIM10 yeast growth inhibition, confirmed; shares compounds with TIM10 inh; S. cerevisiae tim10 strain growth, BacTiter-Glo luminescence, 24 h; inhibition, % at 10 µM; actives 63% (n = 4,600);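 active = inhibition of yeast growth at or above a set limit in either of two replicates at 10 µM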;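 note: this counterscreen used the strain with wild-type TIM10; 0% = yeast with DMSO and 100% = medium wells lacking yeast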
tim23-1 confirm = confirmation of tim23-1 mutant yeast growth inhibitors. AID 463218. actives 83% (n = 4,400). S. cerevisiae tim23-1 growth, BacTiter-Glo luminescence, 24 h. inhibition, % at 20 µM. shares compounds with tim23-1 inh;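 active = inhibition above about 39% in either of two replicate wells at 20 µM, limit read from the data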;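 note: temperature-sensitive tim23-1 mutant grown at 25 °C; 0% = DMSO wells with yeast and 100% = medium wells without yeast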
* = called active by the depositor. A selection: hits, their analogues and other compounds. The true share with any hit is near 4.6%.

COc1cc(C(=O)NC2CCCC(C)C2C)ccc1OCC(=O)N1CCOCC1 (centres undefined) was read as NLRP3 yeast inh 10.8, tim23-1 inh -1.9, tim10-1 inh 6.6 and TIM10 inh 10.3.
`CCC(C)c1ccc(NC(=S)NCc2cccs2)cc1` (centres undefined) gave NLRP3 yeast inh 22.0, tim23-1 inh 53.0*, SKKanGAS inh 0.4, tim10-1 inh 55.7*, TIM10 inh 53.5*, tim10-1 conf 54.8*, TIM10 conf 44.5* and tim23-1 confirm 54.8*.
`COc1ccc(CN2C(=O)[C@H]3Cc4c([nH]c5ccccc45)C(C)(C)N3C2=O)cc1` gave NLRP3 yeast inh 6.9, tim23-1 inh 51.5*, SKKanGAS inh 26.7, tim10-1 inh 48.5*, TIM10 inh 41.3*, tim10-1 conf 39.3*, TIM10 conf 36.5* and tim23-1 confirm 46.9*.
`CC(=O)NNC(=S)NCCc1ccccc1` gave NLRP3 yeast inh 2.0, tim23-1 inh 3.7, SKKanGAS inh -2.5, tim10-1 inh 13.2 and TIM10 inh -22.3.
`CCN(CC)c1ccc2c(Cl)c(Br)c(=O)oc2c1` gave NLRP3 yeast inh 6.0, tim23-1 inh 63.9*, SKKanGAS inh -6.0, tim10-1 inh 60.3*, TIM10 inh 72.2*, tim10-1 conf 58.8*, TIM10 conf 67.8* and tim23-1 confirm 77.9*.
`O=C1C=CC(=O)N1c1cccc(-c2ccccc2)c1` gave NLRP3 yeast inh 38.1, tim23-1 inh 51.3*, SKKanGAS inh 22.1, tim10-1 inh 95.1*, TIM10 inh 95.0*, tim10-1 conf 97.5*, TIM10 conf 99.2* and tim23-1 confirm 97.8*.
For O=C(CC1Nc2ccccc2NC1=O)Nc1cc(Cl)cc(Cl)c1 (centres undefined) the results were NLRP3 yeast inh 20.1, tim23-1 inh 64.5*, SKKanGAS inh 24.6, tim10-1 inh 78.8*, TIM10 inh 40.9*, tim10-1 conf -1.9, TIM10 conf -31.6 and tim23-1 confirm 15.4.
CCN(CC)S(=O)(=O)c1cccc(NC(=O)CN2C(=O)NC3(CCOc4ccccc43)C2=O)c1 (centres undefined) was read as NLRP3 yeast inh 10.0, tim23-1 inh 8.1, tim10-1 inh 9.9 and TIM10 inh -2.4.
For CNC(=S)/N=C/NOCc1ccc(Cl)cc1Cl the results were NLRP3 yeast inh 19.5, tim23-1 inh 58.3*, SKKanGAS inh -1.2, tim10-1 inh 65.8*, TIM10 inh 50.7*, tim10-1 conf 46.8*, TIM10 conf 61.7* and tim23-1 confirm 66.5*.
`NC(=O)N/N=C/c1c(O)ccc2oc3c(c12)CCCC3` gave NLRP3 yeast inh 9.7, tim23-1 inh 2.4, SKKanGAS inh 9.9, tim10-1 inh 12.5 and TIM10 inh 18.7.
For COC(=O)C1(Cc2cc(-c3ccc(OC)cc3OC)no2)CCN(C(=O)OC(C)(C)C)CC1 the results were NLRP3 yeast inh 0.9, tim23-1 inh 17.8, SKKanGAS inh 6.4, tim10-1 inh 2.3 and TIM10 inh 4.5.
`O=C(c1sc2ccccc2c1Cl)N1CCN(c2ccc(F)cc2)CC1` gave NLRP3 yeast inh 0.1, tim23-1 inh 8.1, SKKanGAS inh 14.2, tim10-1 inh 27.7 and TIM10 inh 31.8.
For CN(Cc1ccccc1)C(=O)c1cccc(NC(=O)C2CCCN(C(=O)OC(C)(C)C)C2)c1 (centres undefined) the results were NLRP3 yeast inh 14.0, tim23-1 inh 23.6, tim10-1 inh 19.3 and TIM10 inh 6.8.
For Fc1ccccc1C1CC(c2ccco2)=Nc2ccccc2S1 (centres undefined) the results were NLRP3 yeast inh -15.4, tim23-1 inh 30.0, SKKanGAS inh 6.5, tim10-1 inh 18.1 and TIM10 inh 17.7.
For Cc1ccccc1-n1sc2cc(F)ccc2c1=O the results were NLRP3 yeast inh 23.6, tim23-1 inh 41.3, tim10-1 inh 40.3*, TIM10 inh 48.9*, tim10-1 conf 38.1* and TIM10 conf 70.0*.
